The whole screen tested about 1,300 compounds, of which about 10 (0.8%) were called active. How the calls were made is not given here. The full list was thinned out, with actives kept by preference.
target: Chaperone protein DnaK (Escherichia coli (strain K12)) (UniProt P0A6Y8); test: blockers of bacterial DnaK function – luminescence, E. coli K12, primary screen (AID 547); settings: DnaK chaperone assay, luminescence read-out; active compounds read low;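 further: tested at 10 µM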

| Structure (SMILES) | luminescence |
| --- | --- |
| COc1cc2nc(N3CCN(C(=O)OCc4ccccc4)C(C(=O)NC(C)(C)C)C3)nc(N)c2cc1OC (stereo not given) | 2.3e+06 cps (inactive) |
| N#C/C(=C\c1c[nH]c2ccccc12)C(=O)c1ccc(O)c(O)c1 | 2.2e+06 cps (inactive) |
| C[C@H]1CC2C3CCC4=CC(=O)C=C[C@]4(C)[C@@]3(Cl)[C@@H](O)C[C@]2(C)[C@@]1(O)C(=O)CO (stereo not given in full) | 2.6e+06 cps (inactive) |
| C=CC[C@H](N)C(=O)O | 2.5e+06 cps (inactive) |
| CC1(C)C(=O)N(CCN2CCC(C(=O)c3ccc(F)cc3)CC2)c2ccccc21 | 2.6e+06 cps (inactive) |
| NCCCCCCNS(=O)(=O)c1cccc2c(Cl)cccc12 | 2.8e+06 cps (inactive) |
| CN(C)c1cc2c(Nc3ccc4c(cnn4Cc4ccccc4)c3)ncnc2cn1 | 3e+06 cps (inactive) |
| Oc1ccc(O)cc1 | 2.9e+06 cps (inactive) |
| O=C(O)c1cc(=O)c2ccc(Cl)cc2[nH]1 | 2.8e+06 cps (inactive) |
| CCCCCCCC/C=C\CCCCCCCC(=O)NCCO | 2.9e+06 cps (inactive) |
| CNCCNS(=O)(=O)c1cccc2cnccc12 | 2.6e+06 cps (inactive) |
| O=C(Nc1ccccc1)c1cc([N+](=O)[O-])ccc1Cl | 2.6e+06 cps (inactive) |
| O=C(/C=C/c1ccc(O)c(O)c1)OCCc1ccccc1 | 3e+06 cps (inactive) |
| CC1C(=O)N(C)C(=O)c2nc[nH]c21 (stereo not given) | 2.4e+06 cps (inactive) |
| N[C@@H](CCC(=O)N[C@H](CSN=O)C(=O)NCC(=O)O)C(=O)O | 2.5e+06 cps (inactive) |
| CCN(CC)CCCC(C)Nc1c2ccc(Cl)cc2nc2ccc(OC)cc12 (stereo not given) | 2.3e+06 cps (inactive) |
| COc1cc([C@@H]2c3cc4c(cc3[C@H](O)C3COC(=O)[C@@H]32)OCO4)cc(OC)c1OC (stereo not given in full) | 2.6e+06 cps (inactive) |
| CN/C(=C\[N+](=O)[O-])NCCSCc1ccc(CN(C)C)o1 | 2.6e+06 cps (inactive) |
| O=C(O)/C=C/c1cnc[nH]1 | 2.2e+06 cps (inactive) |
| C=C[C@H]1CN2CCC1C[C@@H]2[C@@H](O)c1ccnc2ccc(OC)cc12 (stereo not given in full) | 2.3e+06 cps (inactive) |
| C=Cc1c(C)c2cc3[nH]c(cc4nc(cc5nc(cc1[nH]2)C(C)=C5CCC(=O)O)C(CCC(=O)O)=C4C)c(C)c3C=C | 2e+06 cps (inactive) |
| NC(=O)N1c2ccccc2C=Cc2ccccc21 | 2.7e+06 cps (inactive) |
| O=c1ccc2c(OCCCCc3ccccc3)c3ccoc3cc2o1 | 2.8e+06 cps (inactive) |
| CC(C)(C)NCC(O)COc1nsnc1N1CCOCC1 (stereo not given) | 2.3e+06 cps (inactive) |
| CC#C[C@]1(O)CC[C@H]2[C@@H]3CCC4=CC(=O)CCC4=C3[C@@H](c3ccc(N(C)C)cc3)C[C@@]21C | 2e+06 cps (inactive) |
| CCCCCCCCCCCCCCCCOCC(COCC(F)(F)F)OP(=O)(O)OCO (stereo not given) | 2.4e+06 cps (inactive) |
| NCCS | 2.4e+06 cps (inactive) |
| CCCCCCCC/C=C\CCCCCCCC(=O)NCCc1ccc(O)c(O)c1 | 1.5e+06 cps (active) |

| Structure (SMILES) | luminescence |
| --- | --- |
| CC(=O)N[C@@H](Cc1c[nH]c2ccccc12)C(=O)OCc1cc(C(F)(F)F)cc(C(F)(F)F)c1 | 2.8e+06 cps (inactive) |
| O=C(O)C1CN(CCCP(=O)(O)O)CCN1 (stereo not given) | 2.6e+06 cps (inactive) |
| COCc1nc2c([nH]1)c(=O)n(C)c(=O)n2CC(C)C | 2.7e+06 cps (inactive) |
| CN(C)c1nc(N)c(C(=O)N=C(N)N)nc1Cl | 2.5e+06 cps (inactive) |
| O=C(O)CNC(=O)C(CS)Cc1ccccc1 (stereo not given) | 2.3e+06 cps (inactive) |
| CC(C)(C)NCC(O)c1cc(O)cc(O)c1 (stereo not given) | 2.3e+06 cps (inactive) |
| CC(=O)O[C@H]1CC2(C)[C@@H](C[C@@H](O)[C@H]3[C@@]4(C)CC[C@@H](O)[C@@H](C)[C@@H]4CC[C@@]32C)C1=C(CCC=C(C)C)C(=O)O (stereo not given in full) | 2.8e+06 cps (inactive) |
| CCCCCCCCCC[Si](C)(C)CCC(=O)NC(Cc1ccc(C)cc1)c1ccccc1 (stereo not given) | 2.8e+06 cps (inactive) |
| O=C(Nc1ccc([N+](=O)[O-])cc1Cl)c1cc(Cl)ccc1O | 1.7e+06 cps (active) |
| C[N+](C)(C)CCOC(N)=O | 2.6e+06 cps (inactive) |
| O=C1NC(c2cccc([N+](=O)[O-])c2)=CCN1c1ccccc1O | 3e+06 cps (inactive) |
| COc1cccc(-c2cc(=O)c3ccccc3o2)c1N | 2.2e+06 cps (inactive) |
| COc1ccccc1N1CCN(CCCCNS(=O)(=O)c2cccc3c(N(C)C)cccc23)CC1 | 2.1e+06 cps (inactive) |
| CCN(CC)C(C)C(=O)N1c2ccccc2Sc2ccccc21 (stereo not given) | 2.4e+06 cps (inactive) |
| C=C[C@H]1CN2CCC1C[C@H]2[C@H](O)c1ccnc2ccc(OC)cc12 (stereo not given in full) | 2.4e+06 cps (inactive) |
| CC(COc1ccc(/C=C/c2ccccc2)cc1)[N+](C)(C)C (stereo not given) | 2.1e+06 cps (inactive) |
| CNC(=O)[C@H]1O[C@@H](n2cnc3c(N)ncnc32)C(O)[C@H]1O (stereo not given in full) | 2.5e+06 cps (inactive) |
| Cc1nc2ccccn2c(=O)c1CCN1CCC(C(=O)c2ccc(F)cc2)CC1 | 2.5e+06 cps (inactive) |
| Brc1ccc([C@H]2CN3CCSC3=N2)cc1 | 2.2e+06 cps (inactive) |
| O=c1onc2cnc3ccccc3n12 | 2.2e+06 cps (inactive) |
| OCC1NC[C@@H](O)C(O)[C@@H]1O (stereo not given in full) | 2.4e+06 cps (inactive) |
| Cn1c(=O)c2c(nc(/C=C/c3cccc(Cl)c3)n2C)n(C)c1=O | 2.6e+06 cps (inactive) |
| OCc1ccc(-c2nn(Cc3ccccc3)c3ccccc23)o1 | 2.1e+06 cps (inactive) |
| C[C@@H]1C(=O)NC2=Nc3cccc(Cl)c3CN21 | 2.4e+06 cps (inactive) |
| Cc1cn([C@H]2C=C[C@@H](CO)O2)c(=O)[nH]c1=O | 2.9e+06 cps (inactive) |
| CN(C)c1nc(N(C)C)nc(N(C)C)n1 | 2.4e+06 cps (inactive) |
| CNC(=O)[C@H]1O[C@@H](n2cnc3c(NCc4ccc(N)cc4)ncnc32)C(O)[C@H]1O (stereo not given in full) | 2.7e+06 cps (inactive) |
